The source of these data is PubChem BioAssay AID1347165 (National Center for Advancing Translational Sciences (NCATS), 2019).

Out of some 220,000 compounds screened, about 5,700 (2.6%) were called active. Not shown: some 18% with an inconclusive outcome. The full list was thinned out, with actives kept by preference. Values without a mark were called inactive. Calls follow the shape of the dose curve; as a rule, active = well fitted inhibition curve with a large enough effect; inconclusive = small, poorly fitted or top-dose-only effect; inactive = no such curve, though single readings can be large or run the other way.
Potency is read from the fitted curve at half-maximal effect.

Chain of Lysine-specific demethylase 5B (Homo sapiens) (Q9UGL1 whole entry, looked up): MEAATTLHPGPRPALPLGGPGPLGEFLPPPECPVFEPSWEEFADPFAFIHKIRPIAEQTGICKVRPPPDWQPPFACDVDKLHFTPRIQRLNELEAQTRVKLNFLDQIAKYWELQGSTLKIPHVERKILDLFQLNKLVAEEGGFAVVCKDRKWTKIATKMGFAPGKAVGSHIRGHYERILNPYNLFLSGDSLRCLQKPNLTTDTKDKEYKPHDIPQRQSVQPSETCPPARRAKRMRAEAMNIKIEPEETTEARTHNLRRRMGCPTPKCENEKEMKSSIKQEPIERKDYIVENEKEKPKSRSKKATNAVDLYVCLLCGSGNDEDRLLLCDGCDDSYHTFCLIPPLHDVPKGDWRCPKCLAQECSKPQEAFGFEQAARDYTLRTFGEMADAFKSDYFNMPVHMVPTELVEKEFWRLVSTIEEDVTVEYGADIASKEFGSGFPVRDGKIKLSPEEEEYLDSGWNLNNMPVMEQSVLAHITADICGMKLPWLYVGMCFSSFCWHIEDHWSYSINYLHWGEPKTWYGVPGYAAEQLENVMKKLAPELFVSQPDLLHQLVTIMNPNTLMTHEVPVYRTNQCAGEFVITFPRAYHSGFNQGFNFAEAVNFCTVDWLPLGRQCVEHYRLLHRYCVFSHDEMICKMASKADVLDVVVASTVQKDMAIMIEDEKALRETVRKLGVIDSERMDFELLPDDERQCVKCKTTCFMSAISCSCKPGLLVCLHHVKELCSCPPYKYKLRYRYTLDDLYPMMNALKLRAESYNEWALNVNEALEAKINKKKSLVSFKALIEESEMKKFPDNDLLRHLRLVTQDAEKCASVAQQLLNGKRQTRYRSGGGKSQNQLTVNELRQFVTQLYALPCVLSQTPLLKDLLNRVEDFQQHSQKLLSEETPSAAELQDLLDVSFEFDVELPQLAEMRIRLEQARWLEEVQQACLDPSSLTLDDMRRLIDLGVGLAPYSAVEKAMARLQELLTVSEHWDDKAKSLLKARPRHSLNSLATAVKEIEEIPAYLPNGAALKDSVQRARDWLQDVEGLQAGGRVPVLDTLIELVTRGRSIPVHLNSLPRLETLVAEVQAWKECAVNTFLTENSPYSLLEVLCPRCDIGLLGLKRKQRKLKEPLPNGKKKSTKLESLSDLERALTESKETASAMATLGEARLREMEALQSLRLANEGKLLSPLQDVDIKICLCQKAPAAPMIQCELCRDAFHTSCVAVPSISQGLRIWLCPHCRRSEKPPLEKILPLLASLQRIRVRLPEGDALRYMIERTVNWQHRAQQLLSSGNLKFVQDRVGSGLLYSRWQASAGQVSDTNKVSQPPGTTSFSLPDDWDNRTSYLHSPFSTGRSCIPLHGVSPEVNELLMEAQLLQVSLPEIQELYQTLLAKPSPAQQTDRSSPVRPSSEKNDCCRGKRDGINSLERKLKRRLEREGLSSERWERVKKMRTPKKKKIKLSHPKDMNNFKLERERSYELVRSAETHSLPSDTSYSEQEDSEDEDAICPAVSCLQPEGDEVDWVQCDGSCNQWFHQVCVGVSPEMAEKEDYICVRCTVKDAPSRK

The target of the assay is Lysine-specific demethylase 5B (Homo sapiens) (UniProt Q9UGL1). In words: Primary screen for KDM5B Histone Demethylases FDH-coupled qHTS. Also: nearly all actives have a fitted effect of over 70% in size. As to activity change, negative = inhibition: 0% is about no effect. Conditions: FDH-coupled NADH fluorescence (FDH is formaldehyde dehydrogenase); series mostly up to 57.7 µM; activity change, negative = inhibition: at the top concentration. Put shortly:
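Coupled FDH/NAD⁺ fluorescence readout. KDM5BΔAP 200 nM final; compound titration, 10 min RT preincubation; substrate mix 12.5 µM H3K4me3, 25 µM 2-OG, 50 µM Fe(II), 100 µM ascorbate, 0.25 mM NAD⁺, 0.25 U/mL FDH; ΔRFU over 30 min.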
A general note: qHTS replaces the single test concentration by a dilution series.
In the case of `CC[C@H](C)NC(=O)c1ccc2nc(-c3ccc(C)cc3)cc(OC)c2c1`, the “activity change, negative = inhibition” value was -11.5%.

Regarding `CC(C)NC(NC(=O)c1ccc(C(C)(C)C)cc1)C(Cl)(Cl)Cl` (configuration not stated), the “activity change, negative = inhibition” value was 9.93%. As to `COc1ccccc1C(=O)Nc1ccnn1C1CCN(Cc2cnn(C)c2)CC1`, the “activity change, negative = inhibition” value was 9.36%. On the same count and under the same terms, the result for `N#CC1(NC(=O)COC(=O)CCN=C2NS(=O)(=O)c3ccccc32)CCCCC1` reads 6.37%. Regarding `O=c1oc2ccc(F)cc2cc1S(=O)(=O)N1CCCCCC1`, the “activity change, negative = inhibition” value was 8.94%. As for `CCC(C(=O)NCCn1ccn2nc(-c3ccc(F)cc3)cc2c1=O)c1ccccc1` (configuration not stated), the “activity change, negative = inhibition” value was -11.3%. With `Cc1ccsc1-c1[nH]nc2ncc(-c3ccccc3O)nc12`, the “activity change, negative = inhibition” value was -14.5% [at 86.2 µM]. On to `CC(=O)Nc1scc(-c2cc(C)ccc2C)c1C#N`, for which the “activity change, negative = inhibition” value is -19.7%. For the compound `CN1[C@@H](CCC(=O)N2CCN(c3ccccc3)CC2)CNC(=O)[C@H]2NCC[C@H]21`, the “activity change, negative = inhibition” value is 1.01% [at 86.2 µM]. The same measure, in the same setting: with `COc1cccc(C(=O)Oc2ccc(C)cc2C(=O)/C=C/c2ccc(F)cc2)c1` the figure was -3.94%.

Take `O=c1[nH]c(C2CCCN(Cc3ccc(-c4ccsc4)cc3)C2)nc2ccc(F)cc12` (configuration not stated): the Potency was 79.4 µM (active). Consider `C=CCNC(=O)C1N(C(C)C)C(=O)C12CCCC2` (configuration not stated), for which the “activity change, negative = inhibition” value is -0.645%. As to `O=C(NC1CCN(c2cc(-c3ccc(Cl)cc3)[nH]n2)C1)c1c[nH]c2ccccc12` (configuration not stated), the Potency was 11.2 µM (active). Take `O=C(NCc1ccccc1)N1CCN2C(=O)NC[C@H]2C1`: the “activity change, negative = inhibition” value is -12.8% [at 115 µM]. As to `CCOC(=O)C1=C(N)Oc2c(oc(CO)cc2=O)C1c1ccccc1C(F)(F)F` (configuration not stated), the “activity change, negative = inhibition” value is -9.02%. Same read-out and setting: the result for `O=C(CCSc1nc2ccccc2s1)NCc1cc(F)cc(F)c1` reads -9.95%; that for `CCCOCCCNC(=O)c1c(C)noc1-c1ccccc1Cl`, 6.54%. In the case of `Cc1csc(SCc2cc(Cl)c3c(c2)OCCO3)n1`, the “activity change, negative = inhibition” value is 14.3%. Consider `Cc1cccc(-c2nc3cnccn3c2NCCC(=O)N2CCCCCC2)c1`, for which the Potency is 28.2 µM (active).

Regarding `O=C1NCc2ccccc2CC12CCCN(Cc1ccc(F)c(Cl)c1)C2` (configuration not stated), the “activity change, negative = inhibition” value is 19% [at 115 µM].

Take `CCOc1ccc(C(=O)N2CC(=O)Nc3ccc(C)cc3C2c2ccccc2)cc1` (configuration not stated): the “activity change, negative = inhibition” value is 14.9%. Still for that read-out and setting: the result for `Cc1cc2ccccc2n1CCNC(=O)c1ccc(F)cc1` reads -23.6%; that for `Cc1ccccc1-c1ccc(C(=O)NCCCn2ccnc2C(C)C)cn1`, -17.6%; that for `COc1ccc2c(=O)c(Oc3cccc(C)c3)c(C(F)(F)F)oc2c1`, -8.82%. With `O=C(NC1CCN(c2cc(-c3cccs3)[nH]n2)C1)c1ccc(Br)cc1` (configuration not stated), the Potency is 4.47 µM (active). `COC1CN(c2cccc(F)c2)C12CCN(C1CCOCC1)CC2` (configuration not stated): the “activity change, negative = inhibition” value is -39.5%. For the compound `C[S+](=O)([O-])c1ccc(-c2cnc3n[nH]c(-c4ccccc4)c3n2)cc1`, the Potency was 35.5 µM (active). As for `NC(=O)c1cccc(C(=O)N2CCC(c3nc4ccccc4o3)CC2)c1`, the “activity change, negative = inhibition” value was -18.1%. `Cc1ccc(NC(=O)c2ccccc2SCC(=O)NC2CC2)c(C)c1`: the “activity change, negative = inhibition” value was -7.22%.

As to `O=C(N[C@@H]1CCOC[C@H]1Oc1ccccn1)c1cc(C2CC2)no1`, the “activity change, negative = inhibition” value is 30.4%. With `O=C(c1cccc2[nH]ccc12)N1CCC2(CC1)N=C(c1cccc(Br)c1)NO2`, the Potency was 28.2 µM (active).

As for `O=C1CN(Cc2cc3cc4c(cc3[nH]c2=O)OCO4)CCCN1`, the Potency is 20 µM (active).

As to `CC(Sc1nc(CN2CCOCC2)nc2ccccc12)C(=O)NC1CCCCCC1` (configuration not stated), the “activity change, negative = inhibition” value is 23.1%. Regarding `COC(=O)CNC(=O)c1nc(-c2ccc([S+](C)(=O)[O-])cc2)c2ccccn12`, the “activity change, negative = inhibition” value is 5230% [at 115 µM].

Turning to `O=[S+]([O-])(Nc1cccnc1)c1ccc2c(c1)OCCN(Cc1cscn1)C2`, the Potency was 35.5 µM (active).

Regarding `CC1(C)Cc2c(sc3c2c(=O)n(CCO)c(=O)n3CCc2ccccc2)CO1`, the “activity change, negative = inhibition” value is 5.34%. For the compound `Cc1noc(C)c1-c1cc(-c2cncnc2)cn2cncc12`, the “activity change, negative = inhibition” value is -16.6% [at 115 µM]. Regarding `CC(C)CNC(=O)N1C[C@@H](Oc2cccnc2)C[C@H]1C(=O)N1CCOCC1`, the “activity change, negative = inhibition” value was -18.3%. Take `Cc1ccc(C(=O)NC2CCN(C(=O)Nc3ccc(F)cc3)CC2)cc1`: the “activity change, negative = inhibition” value was 21.4%. As for `O=C(O)C(c1c[nH]c2ccc(Cl)cc12)N1CCCN(c2ccc(C(F)(F)F)cn2)CC1` (configuration not stated), the “activity change, negative = inhibition” value was -6.83%.

As for `COc1cccc(CNC(=O)N2CCCC3(C2)Nc2cccnc2NC3=NC2CCCC2)c1` (configuration not stated), the Potency was 28.2 µM (active). Take `Cc1cc(C)n(CC(=O)N2CCC3(CC2)NCCc2c3[nH]c3ccccc23)n1`: the “activity change, negative = inhibition” value was -19.4%. On the same count and under the same terms, the result for `Cc1cc(C)n(CCC(=O)N[C@@H]2CN(S(C)(=O)=O)C[C@H]2CN(C)C)n1` reads -17.1%; that for `CC(C)(C)C(=O)COC(=O)c1cc(-c2ccccc2)c(N2CCOCC2)s1`, -15.4%. For the compound `COc1cccc(N2C(=O)NC(=NC3CCCC3)C23CCN(C(=O)c2ccc(C)cc2)C3)c1` (configuration not stated), the “activity change, negative = inhibition” value is 6.94% [at 115 µM]. Turning to `CC(C)Nc1ncc(C(=O)NC2CCCN(CCc3ccccc3)C2)cn1` (configuration not stated), the Potency is 25.1 µM (active). Take `CCOc1nccnc1NC1CCN(C(=O)c2cccnc2)CC1`: the Potency is 28.2 µM (active). For `CC(C)(C)c1ccc(OCC(=O)N2CCC(c3nc4ccccc4s3)CC2)cc1`, the “activity change, negative = inhibition” value was 10.7% [at 11.5 µM]. Same read-out and setting: the result for `O=C(c1ccc2[nH]ccc2c1)N1CCN(S(=O)(=O)c2cccc3nonc23)CC1` reads -8.8%. In the case of `Cc1cn2nc(C(=O)NCC(C)c3ccccc3)cc2c(N2CCCC2)n1` (configuration not stated), the “activity change, negative = inhibition” value is -1660%. Turning to `O=C(CSc1nnc(-c2ccccc2)c2ccccc12)c1ccc2c(c1)OCCCO2`, the “activity change, negative = inhibition” value is 0.618%. The same measure, in the same setting: the result for `C=CCOC(=O)Nc1nc2c(s1)C[C@@H]1[C@](C)(CO)[C@H](O)CC[C@@]1(C)[C@@H]2CC(=O)N(CC)CC` reads 1.16%. Take `COc1ccc(N2CCN(C3CCCN(CC(=O)N(C)C(C)C)C3)CC2)cc1` (configuration not stated): the “activity change, negative = inhibition” value is -16.9%.

On to `CC(c1nc2ccccc2s1)N(C)C(=O)c1cccc(S(=O)(=O)Nc2ccc(Cl)cc2)c1` (configuration not stated), for which the “activity change, negative = inhibition” value was 5.35%. Regarding `O=C1Cc2cc(-c3csc(Nc4ccc(F)cc4)n3)ccc2N1`, the “activity change, negative = inhibition” value is -0.328%. In the case of `Cc1cc(C)c(NC(=O)COc2ccc(C(=O)Nn3c(C)ccc3C)cc2)c(C)c1`, the “activity change, negative = inhibition” value is -27.9%.

On to `Fc1ccc(NC(=S)NCC(c2ccccc2)c2ccccc2)cc1`, for which the “activity change, negative = inhibition” value was -19.1%. In the case of `CCn1cc(-c2ccc(C)cc2)cc1C(=O)NCc1cccnc1`, the “activity change, negative = inhibition” value is 1.22%. As for `Cc1ccc(C2(O)CCN(c3nccc(CCC(F)(F)F)n3)CC2)nc1`, the Potency was 22.4 µM (active). Turning to `O=C1c2cnc(-c3ccccc3)nc2OCCN1c1ccccc1`, the “activity change, negative = inhibition” value was -26.1% [at 86.2 µM]. Still for that read-out and setting: the result for `CC(=O)N1CCN(c2ccc3nnc(-c4ccc(C)cn4)n3n2)CC1` reads -29.3% [at 86.2 µM]; that for `Cc1ccccc1CN1CCC(N2CCCC(C(=O)NC3CC3)C2)CC1` (configuration not stated), 14.5%. Consider `CC(C)c1nc2nccc(-c3ccc4c(c3)OCCCO4)n2n1`, for which the Potency is 22.4 µM (active). As for `CC1CCN(C(=O)CCNc2c(-c3ccc(F)cc3)nc3cnccn23)CC1`, the Potency is 31.6 µM (active). As for `O=C1c2ccccc2NC(c2cnc3ccccc3n2)N1c1ccc(Cl)cc1` (configuration not stated), the “activity change, negative = inhibition” value was 3.11%. In the case of `O=C(NCCCn1ccnc1)c1ccc(-c2ncc3cnc(-c4cccc(F)c4)cn23)cc1`, the Potency was 17.8 µM (active).

On to `CC#CC(=O)N1CCCC(C(=O)Nc2cccc(-c3cccc(C)c3)c2)C1` (configuration not stated), for which the “activity change, negative = inhibition” value was 7.67%.
